Laboratory results reported in PubChem BioAssay AID1851 (National Center for Advancing Translational Sciences (NCATS), 2009).
The campaign covered roughly 16,000 compounds. About 5,100 (32%) were called active. Another 25% or so got no clear call; they are omitted. Calls come from the whole dose curve; as a rule, active = well fitted curve in the direction sought with a large enough effect; inconclusive = small, poorly fitted or top-dose-only effect, or effect the other way; inactive = no such curve, though single readings can be large or run the other way. This is one part of the list.

Molecular target: Cytochrome P450 3A4 (Homo sapiens) (UniProt P08684)
Sequence (P08684 whole entry, looked up): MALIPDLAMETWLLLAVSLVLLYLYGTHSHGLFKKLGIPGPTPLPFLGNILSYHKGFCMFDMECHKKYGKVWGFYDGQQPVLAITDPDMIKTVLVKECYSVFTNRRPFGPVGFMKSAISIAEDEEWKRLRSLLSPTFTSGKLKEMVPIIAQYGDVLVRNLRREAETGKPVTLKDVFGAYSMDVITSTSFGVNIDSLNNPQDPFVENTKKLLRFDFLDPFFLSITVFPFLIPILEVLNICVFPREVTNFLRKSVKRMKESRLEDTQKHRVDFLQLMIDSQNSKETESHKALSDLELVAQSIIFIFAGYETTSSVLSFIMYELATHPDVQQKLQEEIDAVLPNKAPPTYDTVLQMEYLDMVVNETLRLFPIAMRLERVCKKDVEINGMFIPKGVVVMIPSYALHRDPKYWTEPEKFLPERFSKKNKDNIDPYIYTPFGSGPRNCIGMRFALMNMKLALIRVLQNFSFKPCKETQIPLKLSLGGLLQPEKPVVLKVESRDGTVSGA
Assay: Cytochrome panel assay with activity outcomes
Settings: recombinant CYP, pro-luciferin dealkylation, luminescence, p450-cyp3a4; series mostly up to 57.1 µM; activity, negative = inhibition: at the top concentration
% is set by controls: 0 for no effect and ±100 for the full control effect.

Row | SMILES | AC50 | activity, negative = inhibition
1 | Cc1cc(C(F)(F)F)n2nc(-c3cnn(C)c3C(F)(F)F)c(Cl)c2n1 |  | -19% (inactive)
2 | COc1ccc(C2C(C(=O)c3ccco3)=C(O)C(=O)N2Cc2cccnc2)cc1OC (stereo not drawn) |  | -18.7% (inactive)
3 | O=C(Nc1ncc(Cc2cccc(Cl)c2)s1)C1=NCCN1 |  | -16.4% (inactive)
4 | CSc1ccc(S(=O)(=O)Nc2ccc3c4c(cccc24)CC3)cc1 | 5.01 µM (active) | 
5 | OC[C@@H]1O[C@@H](N2CCN([C@@H]3O[C@@H](CO)[C@@H](O)[C@H](O)[C@H]3O)CC2)[C@@H](O)[C@H](O)[C@H]1O |  | 2.3% [at 11.4 µM] (inactive)
6 | COCCn1c(=O)c(CCc2ccccc2)nc2cnc(Oc3cccc(Cl)c3)nc21 | 0.794 µM (active) | 
7 | Fc1cccc(CSc2ncnc3c2ncn3[C@H]2CCCS2)c1 |  | -11.8% [at 11.4 µM] (inactive)
8 | COc1ccc(C(=O)c2ccccc2)cc1Br | inactive | 
9 | CC(C)(C)c1nnc(NC(=O)NS(=O)(=O)c2ccccc2)s1 |  | 17.6% (inactive)
10 | CCN1CCCC1CNC(=O)CSCc1nc(-c2ccccc2C)oc1C (stereo not drawn) | 6.31 µM (active) | 
11 | Cc1noc(N)c1C(=O)Nc1ccc(F)cc1 |  | 11.9% [at 2.29 µM] (inactive)
12 | CCCCN(CC)Cc1ccc(CNC(=O)Nc2ccc(OC)cc2OC)o1 | 22.4 µM (active) | 
13 | COc1ccc(/C=N/Nc2snc(SC)c2C#N)cc1OC | 8.91 µM (active) | 
14 | Cc1ccc2ncc([N+](=O)[O-])n2c1 |  | 12.5% (inactive)
15 | Cc1ccc(S(=O)(=O)N[C@@H](CCc2ccccc2)CC(=O)C(C)(C)C)cc1 | 1.58 µM (active) | 
16 | O=C(CSCc1cccc(Br)c1)N/N=C/c1ccc2c(c1)OCO2 | 3.98 µM (active) | 
17 | O=C(CCCc1ccccn1)c1ccccc1 |  | -27.1% [at 11.4 µM] (inactive)
18 | Cc1ccccc1-c1ccc2ncnc(-n3ccnc3)c2c1 | 0.501 µM (active) | 
19 | CS(=O)(=O)Nc1cccc(-c2nc(Nc3ccccc3)c3ccccc3n2)c1 | 10 µM (active) | 
20 | O=C(c1ccc(Br)cc1)c1cc([N+](=O)[O-])ccc1N1CCCCC1 | 3.55 µM (active) | 
21 | Nc1ncnc2c1cnn2-c1ccccc1 |  | -17.9% (inactive)
22 | CC(C)(O)c1cn(-c2nonc2N)nn1 |  | -2.62% (inactive)
23 | CC(=O)NC1(c2cccc(F)c2)CCN(CC(=O)NC2CCCCC2)CC1 |  | -27.6% (inactive)
24 | COc1ccc(C(=O)OC(C)CN2CCN(C)CC2)cc1OC (stereo not drawn) |  | 3.07% (inactive)

Row | SMILES | AC50 | activity, negative = inhibition
25 | COc1ncc2nc(-c3ccc(F)cc3)c(=O)n(C)c2n1 | 20 µM (active) | 
26 | COc1ccc(-n2c(=O)c(-c3cccs3)nc3cnc(Oc4ccccc4)nc32)cc1 |  | -9.44% (inactive)
27 | O=C(O)c1ccc([N+](=O)[O-])c(P(=O)(O)O)c1 |  | -2.76% [at 11.4 µM] (inactive)
28 | C[C@H]1CC[C@H]2C(=O)N[C@H](Cc3ccccc3)C(=O)N2[C@@H]1c1ccccc1 | 2.51 µM (active) | 
29 | CCn1c(Cc2ccccc2)nnc1SCC(=O)NC(C)(C)C | 11.2 µM (active) | 
30 | Cc1cc(NC(=O)C2CCCC2)n(-c2nc3ccccc3[nH]2)n1 | 11.2 µM (active) | 
31 | O=C(Oc1ccccc1)N1CCC[C@@]2(CCN(c3ccncc3)C2)C1 | 12.6 µM (active) | 
32 | CN[C@@H]1NC(=O)c2ccccc2N1Cc1ccc(F)cc1 |  | -12.4% [at 11.4 µM] (inactive)
33 | COc1ccc(/C=N/NC(=O)CCCC(=O)NC2CCCCC2)cc1 | 12.6 µM (active) | 
34 | CCn1c(SCC(=O)NC(=O)NCc2ccco2)nnc1-c1cccs1 | 1.26 µM (active) | 
35 | COCCn1c(=O)c(C)nc2cnc(N(C)C)nc21 |  | -16.6% (inactive)
36 | Oc1ccc(CNCc2ccccc2)c2cccnc12 |  | -8.41% [at 11.4 µM] (inactive)
37 | Cc1cc(/C=C(/C#N)C(=O)Nc2ccccc2)c(C)n1-c1cccnc1 |  | 23.5% (inactive)
38 | FC(F)(F)c1ccccc1-c1ccc2ncnc(NC3CC3)c2c1 | 1.58 µM (active) | 
39 | CCOC(=O)c1oc2nc(CC(C)C)c3c(c2c1N)CCC3 | 3.16 µM (active) | 
40 | C[C@]1(c2ccccc2)O[C@@H]2C[C@@H]3[C@@H]4CCC5=CC(=O)C=C[C@@]5(C)[C@]4(F)[C@H](O)C[C@]3(C)[C@@]2(C(=O)CO)O1 | 3.16 µM (active) | 
41 | Cc1cccc(NS(=O)(=O)c2c(C)n[nH]c2C)c1 | 25.1 µM (active) | 
42 | COCCN1CN=C(Nc2nc3ccccc3o2)NC1 |  | -6.81% (inactive)
43 | CCNc1nc(NCC)nc(ON=C(C)C)n1 |  | -10.1% (inactive)
44 | COc1cccc2c1C(=N)c1c(O)c3c(c(O)c1C2=O)C[C@](O)(C(C)=O)C[C@@H]3O[C@H]1C[C@H](N)[C@@H](O)[C@H](C)O1 |  | -16% [at 11.4 µM] (inactive)
45 | C(=Nc1cnc2ccccc2c1)c1ccc2ccccc2n1 |  | -12.4% [at 11.4 µM] (inactive)
46 | O=C(O)/C=C\C=C/c1ccc2c(c1)OCO2 |  | -6.19% [at 11.4 µM] (inactive)
47 | Cc1nn(-c2ccc(F)cc2)c(Cl)c1/C=C(\CCC(=O)O)c1nc2ccccc2s1 |  | 21.6% (inactive)
48 | CCCCCn1c(SCc2ccncc2)nc2cc(C(=O)NCc3ccco3)ccc2c1=O | 0.794 µM (active) | 

Row | SMILES | AC50 | activity, negative = inhibition
49 | Cc1ccc(C)c(Nc2nc3nonc3nc2N2CCOCC2)c1 |  | -12.1% [at 2.29 µM] (inactive)
50 | COc1ccc(CN(CCC#N)C(=S)NC(=O)c2ccccc2)cc1 | 14.1 µM (active) | 
51 | Cn1c(=O)n(C)c2cc(/C=N/n3cnnc3)ccc21 |  | 2.58% [at 2.29 µM] (inactive)
52 | CSc1nc(-c2ccc(C)cc2)[nH]c1S(=O)(=O)c1ccccc1 | 28.2 µM (active) | 
53 | COc1ccccc1-c1ccc2ncnc(NCCN3CCOCC3)c2c1 | 7.94 µM (active) | 
54 | COCC(=O)N1CCC2(CC1)CN(c1ccccn1)C2 |  | 0.699% (inactive)
55 | CN(C/C=C\c1ccccc1)Cc1cccc2ccccc12 |  | -6.8% [at 25.6 µM] (inactive)
56 | COCC(=O)N1CCC2(CC1)CN(Cc1ccccc1OC)C2 |  | 19.7% (inactive)
57 | N#Cc1ccc(C(c2nnnn2Cc2ccccc2)N2CCCC2)cc1 (stereo not drawn) | 7.94 µM (active) | 
58 | O=C(/C=C\NCC(=O)c1ccccc1)c1ccccc1 | 15.8 µM (active) | 
59 | COc1cccc2c1[C@@H]1CN(CCCCn3c(=O)[nH]c4c(sc5ncc(-c6ccccc6)nc54)c3=O)C[C@H]1CO2 | 15.8 µM (active) | 
60 | Cn1c(=O)c2c3c(sc2n2cnnc12)CCC3 |  | 10.9% [at 2.29 µM] (inactive)
61 | CC(C)N1CCN(c2ccncc2S(=O)(=O)N2CCCCC2)CC1 | 3.16 µM (active) | 
62 | COc1ccccc1CNc1ccnc(-c2ccccc2C(F)(F)F)n1 | 12.6 µM (active) | 
63 | Cc1sc2nc(C3CC3)nc(SCC(=O)N3CC(=O)Nc4ccccc43)c2c1C | 2.24 µM (active) | 
64 | O=C(N/N=C/C=C/c1ccccc1)c1cc2c(ccc3ccccc32)o1 |  | -11.9% (inactive)
65 | Cc1ccc(NC(=O)C2CCN(S(=O)(=O)c3c(C)n[nH]c3C)CC2)nc1 |  | -20.6% (inactive)
66 | COc1ccc(CNc2ncncc2-c2cccnc2)c(OC)c1 | 0.501 µM (active) | 
67 | CC(C)NC(=O)N1CC2(CCN(C(=O)c3cc(C(F)(F)F)cc(C(F)(F)F)c3)CC2)C1 |  | -10.5% (inactive)
68 | COc1ccc(C[N+](C)(C)N)cc1OC |  | -9.55% [at 11.4 µM] (inactive)
69 | Cc1cccc(CNc2cc(-c3ccccc3CN(C)C)ncn2)c1 | 15.8 µM (active) | 
70 | Cc1sc(N/N=C/C=C/c2ccccc2)nc1-c1ccccc1 |  | -9.33% [at 11.4 µM] (inactive)
71 | O=C(Nc1cccc2cccnc12)[C@@H]1[C@@H](C(=O)O)[C@H]2CC[C@@H]1O2 |  | -18.7% [at 11.4 µM] (inactive)
72 | Nc1nc2c(nc(Br)n2[C@@H]2O[C@H]3COP(=O)(O)O[C@H]3[C@@H]2O)c(=O)[nH]1 |  | -11.4% (inactive)

Row | SMILES | AC50 | activity, negative = inhibition
73 | Cc1cc(C=C(C#N)C#N)c(C)n1-c1ccccc1 |  | 5.65% (inactive)
74 | CCCCOc1ccc(C(=O)N/C(=C\c2cccc([N+](=O)[O-])c2)C(=O)OCCC)cc1 | 1 µM (active) | 
75 | CC(C)(C)C(=O)OCc1cn(-c2ccc(Cl)cc2)nn1 |  | -21.3% (inactive)
76 | CC(=O)NCCNc1ncnc2ccc(-c3ccccc3Cl)cc12 | 15.8 µM (active) | 
77 | Cc1nn(C)cc1C(=O)NNC(=S)Nc1ccccc1 |  | 3.36% [at 2.29 µM] (inactive)
78 | Cc1cc(C)cc(OCC(=O)Nc2ccc3c4c(cccc24)CC3)c1 |  | -27% (inactive)
79 | O=S(=O)(c1ccccc1)N1CCC2(CC1)CN(Cc1ccccc1)C2 |  | 11.6% (inactive)
80 | CCOc1ccc(CCNC(=O)C2CCN(S(=O)(=O)CC)CC2)cc1OCC | 7.08 µM (active) | 
81 | CCOC(=O)c1c(C)[nH]c(C)c1C(=O)COC(=O)c1cccc(S(=O)(=O)N(CC)CC)c1 | 0.316 µM (active) | 
82 | O=C(CNC(=O)c1ccc([N+](=O)[O-])cc1)c1ccccc1 |  | 0.889% (inactive)
83 | COC(=O)C[C@@H]1O[C@H]1[C@H](C)[C@@H](OC)C(C)C | 3.98 µM (active) | 
84 | OC[C@@H]1O[C@H](n2cnc3c(/C=C(\O)c4ccccc4)ncnc32)[C@H](O)[C@@H]1O |  | -15.3% [at 11.4 µM] (inactive)
85 | Cc1ccc(CC(=O)N2CCN(c3cccc(C(F)(F)F)c3)CC2)cc1 | 3.98 µM (active) | 
86 | c1ccc2sc(SCCSc3nc4ccccc4s3)nc2c1 |  | 14.9% [at 11.4 µM] (inactive)
87 | Clc1ccccc1-c1ccc2ncnc(NCc3cccnc3)c2c1 | 2 µM (active) | 
88 | CN(C)C(=O)c1ccc(-c2nc(Nc3ccncc3)c3ccccc3n2)cc1 | 15.8 µM (active) | 
89 | CCOC(=O)c1cc(-c2ccccc2)sc1NC(=S)Nc1cc(C)ccn1 | 2.82 µM (active) | 
90 | CCOC(=O)c1c(NC(=O)c2ccc(N3CCOCC3)c([N+](=O)[O-])c2)sc(C)c1C |  | -1.99% (inactive)
91 | C=CCNC(=S)Nc1ccc2nc(C)c(C)nc2c1 | 15.8 µM (active) | 
92 | O=C(N/N=C1/C[C@@H](O)[C@@H](O)[C@@H]2[C@@H]3C(=O)N(Cc4ccc5c(c4)OCO5)C(=O)[C@H]3CC[C@@H]12)OCc1ccccc1 | 1.26 µM (active) | 
93 | COc1ccc(-c2nc3cnc(N(C)C)nc3n(CCc3ccccc3)c2=O)cc1 |  | -16.1% (inactive)
